Among the data in the supplement of paper PMC10849652 are log2 fold change values, retold here.

About 7,900 targets were measured; listed, in parts, are those with a hit and a random draw of the rest. About 0.6% of all pairs of compound and target were hits. Values without a mark were called inactive.

Assay in all cases: log2 fold change, soluble protein after heating vs DMSO (PISA); higher = thermal stabilisation; K562 cells, 10 uM, 30 min; active = over 0.2 and 3.5 SD of the protein, either way, in both replicates (recomputed)
Compound in one test: Cc1ccc(NC(=O)c2ccc(CN3CC[C@H](N(C)C)C3)c(C(F)(F)F)c2)cc1Nc1nccc(-c2cncnc2)n1 [bafetinib]
The essentials:
(§1)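 K562 cells at 2×10^6 cells/mL were given 10 μM compound for 30 min. Aliquots then went through 3 min of heating across 48°C-58°C, were pooled, and were extracted in PBS with 0.5% NP-40 at 4°C, and the supernatant after 21,000xg for 90 min was quantified by TMTpro 16plex LC-MS/MS with channel sums equalised. Thermal stability relative to control samples, from duplicates, is given as log2 fold change.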

Compound in test [1]: Cc1cccc(CC(=O)N2CCc3c2ccc(-c2cn(C)c4ncnc(N)c24)c3F)n1
The method in brief:
as §1

Compound in a further test: Cc1cn(-c2cc(NC(=O)c3ccc(C)c(Nc4nccc(-c5cccnc5)n4)c3)cc(C(F)(F)F)c2)cn1 [nilotinib]
The essentials: as §1

Compound in test [2]: Cc1nc(Nc2n[nH]c3c2CN(C(=O)N[C@H](CN(C)C)c2ccccc2)C3(C)C)c2sccc2n1
The essentials:
as §1

Compound in a further test: Cc1nc(Nc2ncc(C(=O)Nc3c(C)cccc3Cl)s2)cc(N2CCN(CCO)CC2)n1 [dasatinib]
The essentials: as §1

Compound in test [3]: Cc1ncc(-c2ccnc(Nc3ccc(S(C)(=O)=O)cc3)n2)n1C(C)C
The method in brief: as §1

Compound in test [4]: Cn1cc(-c2ccc3c(c2)CCN3C(=O)Cc2cccc(C(F)(F)F)c2)c2c(N)ncnc21
The method in brief: as §1

Compound in test [5]: Cn1cc(-c2ccc3nnc(C(F)(F)c4ccc5ncccc5c4)n3n2)cn1
The method in brief: as §1

Compound in the next test: Cn1cncc1[C@@](N)(c1ccc(Cl)cc1)c1ccc2c(c1)c(-c1cccc(Cl)c1)cc(=O)n2C [tipifarnib]
The method in brief:
as §1

Compound in the next test: FC(F)(F)c1ccc(/C=C/c2nc(COc3ccc(CCCCn4ccnn4)cc3)co2)cc1 [mubritinib]
The essentials: as §1

UniProt P18074, sequence (P18074 whole entry, looked up): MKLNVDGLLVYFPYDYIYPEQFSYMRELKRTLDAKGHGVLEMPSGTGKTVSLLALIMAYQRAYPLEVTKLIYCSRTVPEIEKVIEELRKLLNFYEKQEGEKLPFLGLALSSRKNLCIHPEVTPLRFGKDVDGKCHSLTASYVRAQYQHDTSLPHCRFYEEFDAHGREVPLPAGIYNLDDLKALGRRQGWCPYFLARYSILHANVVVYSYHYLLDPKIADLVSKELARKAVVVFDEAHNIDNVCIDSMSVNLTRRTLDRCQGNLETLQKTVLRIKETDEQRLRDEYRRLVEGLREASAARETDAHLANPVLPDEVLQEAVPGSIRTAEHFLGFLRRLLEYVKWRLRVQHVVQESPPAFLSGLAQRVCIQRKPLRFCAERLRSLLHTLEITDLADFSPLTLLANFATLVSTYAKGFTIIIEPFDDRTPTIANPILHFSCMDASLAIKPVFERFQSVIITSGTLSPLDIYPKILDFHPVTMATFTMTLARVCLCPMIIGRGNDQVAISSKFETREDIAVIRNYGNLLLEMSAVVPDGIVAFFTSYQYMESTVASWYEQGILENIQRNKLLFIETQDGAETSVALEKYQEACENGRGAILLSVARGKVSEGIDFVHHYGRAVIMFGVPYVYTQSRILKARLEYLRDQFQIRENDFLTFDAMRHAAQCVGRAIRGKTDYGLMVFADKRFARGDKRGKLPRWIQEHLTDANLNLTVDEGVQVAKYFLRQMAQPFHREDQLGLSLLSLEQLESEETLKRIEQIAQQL
UniProt Q03468, sequence (Q03468 whole entry, looked up): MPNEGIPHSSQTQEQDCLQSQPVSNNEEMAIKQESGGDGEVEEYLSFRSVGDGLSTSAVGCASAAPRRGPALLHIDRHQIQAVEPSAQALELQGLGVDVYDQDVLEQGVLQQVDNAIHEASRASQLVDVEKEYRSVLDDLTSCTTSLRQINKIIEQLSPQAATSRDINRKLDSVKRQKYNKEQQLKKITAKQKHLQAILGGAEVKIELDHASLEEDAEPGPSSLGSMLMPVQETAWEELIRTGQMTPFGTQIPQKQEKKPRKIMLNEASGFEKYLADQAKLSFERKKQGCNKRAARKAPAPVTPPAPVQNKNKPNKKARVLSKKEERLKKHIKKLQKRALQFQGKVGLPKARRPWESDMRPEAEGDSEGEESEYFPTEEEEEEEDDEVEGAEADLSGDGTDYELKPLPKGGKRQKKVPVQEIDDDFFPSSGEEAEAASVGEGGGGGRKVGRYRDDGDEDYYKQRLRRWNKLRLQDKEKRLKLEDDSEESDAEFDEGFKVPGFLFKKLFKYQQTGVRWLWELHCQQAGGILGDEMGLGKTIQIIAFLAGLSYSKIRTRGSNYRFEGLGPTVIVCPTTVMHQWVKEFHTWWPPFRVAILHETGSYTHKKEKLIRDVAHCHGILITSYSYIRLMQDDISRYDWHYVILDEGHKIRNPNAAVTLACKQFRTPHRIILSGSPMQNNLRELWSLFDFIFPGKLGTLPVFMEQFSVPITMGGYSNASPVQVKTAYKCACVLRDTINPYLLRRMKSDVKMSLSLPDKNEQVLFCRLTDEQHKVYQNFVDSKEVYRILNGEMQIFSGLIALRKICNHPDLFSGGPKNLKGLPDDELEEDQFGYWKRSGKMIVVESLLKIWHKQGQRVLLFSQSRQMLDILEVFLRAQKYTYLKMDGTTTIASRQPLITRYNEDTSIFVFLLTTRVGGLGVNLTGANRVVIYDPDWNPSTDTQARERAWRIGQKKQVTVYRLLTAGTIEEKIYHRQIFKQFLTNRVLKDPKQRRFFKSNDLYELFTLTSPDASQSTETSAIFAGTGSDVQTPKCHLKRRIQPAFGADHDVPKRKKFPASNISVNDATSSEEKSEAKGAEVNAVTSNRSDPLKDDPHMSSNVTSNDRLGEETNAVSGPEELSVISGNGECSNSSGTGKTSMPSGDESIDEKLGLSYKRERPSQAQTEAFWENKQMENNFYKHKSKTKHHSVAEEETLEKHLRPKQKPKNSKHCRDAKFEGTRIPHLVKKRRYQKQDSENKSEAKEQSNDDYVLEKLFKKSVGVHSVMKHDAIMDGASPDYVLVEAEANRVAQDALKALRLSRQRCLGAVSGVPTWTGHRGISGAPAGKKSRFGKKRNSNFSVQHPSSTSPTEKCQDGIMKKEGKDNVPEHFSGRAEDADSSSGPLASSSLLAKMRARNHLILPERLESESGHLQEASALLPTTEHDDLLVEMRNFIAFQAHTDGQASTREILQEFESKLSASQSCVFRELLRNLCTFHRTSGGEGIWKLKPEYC
UniProt O60888, sequence (O60888 whole entry, looked up): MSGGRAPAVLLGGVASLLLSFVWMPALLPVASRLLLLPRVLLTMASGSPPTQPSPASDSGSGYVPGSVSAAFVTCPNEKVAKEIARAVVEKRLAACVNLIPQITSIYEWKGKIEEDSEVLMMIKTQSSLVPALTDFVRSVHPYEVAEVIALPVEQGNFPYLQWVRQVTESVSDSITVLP
UniProt Q13948, sequence (Q13948 whole entry, looked up): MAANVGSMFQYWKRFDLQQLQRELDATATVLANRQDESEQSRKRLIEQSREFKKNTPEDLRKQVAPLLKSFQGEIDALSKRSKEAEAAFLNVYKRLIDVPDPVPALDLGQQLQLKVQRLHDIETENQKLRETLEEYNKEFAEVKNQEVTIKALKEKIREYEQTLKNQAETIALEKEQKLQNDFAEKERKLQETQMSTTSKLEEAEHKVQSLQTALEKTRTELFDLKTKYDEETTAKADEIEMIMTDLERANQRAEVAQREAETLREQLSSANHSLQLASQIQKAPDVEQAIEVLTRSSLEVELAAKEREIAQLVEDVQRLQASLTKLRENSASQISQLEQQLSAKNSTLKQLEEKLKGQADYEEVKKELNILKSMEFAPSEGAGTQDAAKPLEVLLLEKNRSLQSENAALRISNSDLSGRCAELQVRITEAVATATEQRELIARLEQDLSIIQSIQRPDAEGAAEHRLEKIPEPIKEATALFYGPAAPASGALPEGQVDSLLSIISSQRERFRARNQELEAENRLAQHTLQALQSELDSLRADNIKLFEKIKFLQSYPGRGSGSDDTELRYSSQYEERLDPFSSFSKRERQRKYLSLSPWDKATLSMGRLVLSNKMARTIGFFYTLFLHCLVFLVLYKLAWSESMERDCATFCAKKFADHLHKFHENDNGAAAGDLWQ
UniProt Q15369, sequence (Q15369 whole entry, looked up): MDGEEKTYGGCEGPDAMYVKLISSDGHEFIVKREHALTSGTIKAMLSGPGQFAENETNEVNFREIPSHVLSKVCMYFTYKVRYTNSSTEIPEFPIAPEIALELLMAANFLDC
UniProt Q9BU89, sequence (Q9BU89 whole entry, looked up): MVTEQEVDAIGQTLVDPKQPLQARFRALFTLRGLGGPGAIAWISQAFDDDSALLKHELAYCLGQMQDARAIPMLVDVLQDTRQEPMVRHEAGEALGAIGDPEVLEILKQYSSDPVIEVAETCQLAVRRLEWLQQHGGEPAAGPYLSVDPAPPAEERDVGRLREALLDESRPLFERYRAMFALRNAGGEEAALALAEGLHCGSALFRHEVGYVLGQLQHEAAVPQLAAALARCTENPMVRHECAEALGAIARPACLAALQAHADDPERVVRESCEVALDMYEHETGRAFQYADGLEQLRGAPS
UniProt P07711, sequence (P07711 whole entry, looked up): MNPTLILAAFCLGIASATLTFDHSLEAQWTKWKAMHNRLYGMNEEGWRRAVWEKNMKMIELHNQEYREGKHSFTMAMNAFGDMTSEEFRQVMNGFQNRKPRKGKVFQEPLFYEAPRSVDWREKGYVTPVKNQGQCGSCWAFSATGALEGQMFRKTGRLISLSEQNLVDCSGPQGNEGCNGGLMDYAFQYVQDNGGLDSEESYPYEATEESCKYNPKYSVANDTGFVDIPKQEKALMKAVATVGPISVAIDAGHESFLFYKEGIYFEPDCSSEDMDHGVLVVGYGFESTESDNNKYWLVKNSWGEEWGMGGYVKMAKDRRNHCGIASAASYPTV
UniProt Q96DA6, sequence (Q96DA6 whole entry, looked up): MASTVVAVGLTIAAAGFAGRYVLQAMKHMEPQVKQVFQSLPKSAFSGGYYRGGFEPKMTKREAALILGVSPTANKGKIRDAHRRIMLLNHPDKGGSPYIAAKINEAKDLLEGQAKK
UniProt Q96LJ7, sequence (Q96LJ7 whole entry, looked up): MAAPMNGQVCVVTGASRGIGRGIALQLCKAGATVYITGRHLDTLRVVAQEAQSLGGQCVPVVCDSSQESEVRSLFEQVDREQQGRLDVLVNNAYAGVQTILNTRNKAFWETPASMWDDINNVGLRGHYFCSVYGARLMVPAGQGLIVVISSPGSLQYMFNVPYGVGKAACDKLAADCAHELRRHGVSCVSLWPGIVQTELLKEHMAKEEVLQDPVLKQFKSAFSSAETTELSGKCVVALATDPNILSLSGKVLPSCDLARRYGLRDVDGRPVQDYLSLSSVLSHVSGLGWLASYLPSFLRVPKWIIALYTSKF
UniProt Q9UBQ6, sequence (Q9UBQ6 whole entry, looked up): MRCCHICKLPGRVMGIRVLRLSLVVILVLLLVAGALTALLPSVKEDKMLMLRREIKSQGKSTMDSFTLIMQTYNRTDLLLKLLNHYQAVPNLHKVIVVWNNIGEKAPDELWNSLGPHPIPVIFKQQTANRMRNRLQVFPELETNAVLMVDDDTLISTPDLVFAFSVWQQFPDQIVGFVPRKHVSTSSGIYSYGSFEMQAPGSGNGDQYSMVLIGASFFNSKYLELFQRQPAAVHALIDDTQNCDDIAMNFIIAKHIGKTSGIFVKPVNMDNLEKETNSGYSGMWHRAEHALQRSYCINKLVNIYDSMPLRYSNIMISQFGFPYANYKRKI
UniProt P25685, sequence (P25685 whole entry, looked up): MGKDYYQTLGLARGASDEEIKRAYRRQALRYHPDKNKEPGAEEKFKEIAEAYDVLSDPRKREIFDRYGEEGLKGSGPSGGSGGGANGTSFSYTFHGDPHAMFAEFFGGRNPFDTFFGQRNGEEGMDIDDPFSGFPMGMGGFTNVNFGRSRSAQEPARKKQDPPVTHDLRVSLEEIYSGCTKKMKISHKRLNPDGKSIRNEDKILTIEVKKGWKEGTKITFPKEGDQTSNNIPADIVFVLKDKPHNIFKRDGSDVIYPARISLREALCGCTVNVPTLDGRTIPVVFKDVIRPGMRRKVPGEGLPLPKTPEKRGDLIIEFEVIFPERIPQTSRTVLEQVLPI

Regarding ERCC2 (UniProt P18074), the log2 fold change was 0.094 with bafetinib; 0.061 in [1]; -0.014 with nilotinib; -0.175 in test [2]; -0.185 in the test with dasatinib; -0.022 in [3]. The log2 fold change in test [4] was 0.05; in test [5], 0.01; with tipifarnib, -0.062; in the test with mubritinib, 0.114.

Consider DNAJB1 (UniProt P25685), for which the log2 fold change is -0.026 with bafetinib; 0.013 in [1]; -0.042 in the test with nilotinib; -0.058 in [2]; -0.064 with dasatinib; 0.026 in test [3]. Besides, the log2 fold change was 0.035 in test [4], 0.02 in [5], -0.026 in the test with tipifarnib and 0.01 with mubritinib.

As for EVC2 (UniProt Q86UK5), the log2 fold change in the test with bafetinib was -0.08; in test [1] it was 0.023; in the test with nilotinib, -0.066; in test [2] it was -0.092; with dasatinib it was -0.043; in [3] it was 0.131. Besides, the log2 fold change in test [4] was -0.149; in test [5] it was -0.148; with tipifarnib, 0.162; in the test with mubritinib it was -0.053.

As for DHX16 (UniProt O60231), the log2 fold change in the test with bafetinib was 0.001; in [1] it was 0.044; with nilotinib, -0.031; in test [2] it was 0.019; with dasatinib it was -0.095; in test [3], -0.006. Moreover, the log2 fold change is 0.059 in [4], 0.002 in test [5], -0.04 in the test with tipifarnib and 0.147 with mubritinib.

On to DNAJC19 (UniProt Q96DA6), for which the log2 fold change is -0.123 with bafetinib; 0.003 in [1]; 0.025 in the test with nilotinib; 0.002 in test [2]; -0.003 with dasatinib; -0.005 in [3]. Besides, the log2 fold change was 0.012 in test [4], 0.022 in test [5], 0.012 with tipifarnib and 0.001 in the test with mubritinib.

ELOC (UniProt Q15369): the log2 fold change in the test with bafetinib is 0.003; in [1], 0.014; with nilotinib, -0.028; in test [2], 0.013; with dasatinib, 0.032; in [3], -0.003. Besides, the log2 fold change in test [4] was 0.116; in test [5], 0.049; with tipifarnib it was -0.027; with mubritinib it was 0.005.

Regarding EXTL2 (UniProt Q9UBQ6), the log2 fold change is -0.041 with bafetinib; 0.021 in test [1]; -0.02 in the test with nilotinib; 0.006 in [2]; -0.008 in the test with dasatinib; -0.059 in test [3]. Besides, the log2 fold change was -0.039 in [4], -0.064 in test [5], 0.014 in the test with tipifarnib and 0.029 in the test with mubritinib.

ERCC6 (UniProt Q03468): the log2 fold change with bafetinib is -0.775 (active); in [1] it was -0.016; with nilotinib, 0.041; in [2], -0.087; in the test with dasatinib, -0.043; in [3], -0.021. The log2 fold change is 0.129 in [4], -0.094 in test [5], 0.019 with tipifarnib and 0.059 with mubritinib.

For CUTA isoform 2 (UniProt O60888), the log2 fold change was -0.148 in the test with bafetinib; 0.1 in [1]; 0.016 with nilotinib; 0.016 in test [2]; 0 in the test with dasatinib; -0.01 in test [3]. For the same target, the log2 fold change is 0.07 in test [4], 0.09 in test [5], 0.123 in the test with tipifarnib and 0.028 with mubritinib.

For the target DOHH (UniProt Q9BU89), the log2 fold change with bafetinib is 0.653 (active); in test [1] it was 0.008; with nilotinib, 0.035; in [2], -0.169; with dasatinib, 0.013; in test [3] it was -0.054. Also, the log2 fold change in test [4] was -0.089; in [5] it was 0.022; with tipifarnib, 0.014; in the test with mubritinib, 0.03.

As for DHRS1 (UniProt Q96LJ7), the log2 fold change was 0.352 with bafetinib; 0.316 in test [1]; 0.638 with nilotinib; -0.076 in test [2]; 0.02 in the test with dasatinib; -0.14 in [3]. Besides, the log2 fold change in [4] is 1.1 (active); in test [5], -0.106; with tipifarnib, 0.717; with mubritinib, 0.178.

In the case of DYRK1A isoform 2 (UniProt Q13627), the log2 fold change is -0.073 in the test with bafetinib; 0.02 in [1]; -0.005 with nilotinib; -0.056 in test [2]; -0.098 with dasatinib; -0.047 in test [3]. For the same target, the log2 fold change was 0.021 in test [4], -0.046 in [5], -0.042 with tipifarnib and 0.034 in the test with mubritinib.

On to CTSL (UniProt P07711), for which the log2 fold change with bafetinib is -0.261; in test [1], -0.046; with nilotinib, 0.041; in [2] it was 0.103; with dasatinib, 0.14; in test [3], 0.004. Also, the log2 fold change in test [4] is 0.013; in test [5], 0.045; with tipifarnib, 0.145; with mubritinib, -0.006.

As for CUX1 isoform 2 (UniProt Q13948), the log2 fold change with bafetinib was 0.051; in test [1], 0.042; with nilotinib it was -0.001; in test [2], -0.029; in the test with dasatinib, -0.084; in test [3], 0.078. The log2 fold change in [4] is 0.072; in test [5], 0.063; in the test with tipifarnib, 0.062; with mubritinib it was 0.007.

As for EIF4G1 isoform 8 (UniProt Q04637), the log2 fold change was -0.002 with bafetinib; 0.046 in test [1]; -0.223 with nilotinib; -0.11 in [2]; -0.157 in the test with dasatinib; -0.17 in test [3]. Further, the log2 fold change was -0.155 in test [4], -0.117 in [5], -0.083 in the test with tipifarnib and -0.071 with mubritinib.
